The record followed here is PubChem BioAssay (NCATS).

Records with an inconclusive call do not appear. Where a call stands in place of a potency, no number is given. Calls of active or inactive are those of the source. Calls come from the whole dose curve; as a rule, active = well fitted inhibition curve with a large enough effect; inconclusive = small, poorly fitted or top-dose-only effect; inactive = no such curve, though single readings can be large or run the other way.

The target of the first assay is Retinal dehydrogenase 2 (Homo sapiens) (UniProt O94788). In words: qHTS for Inhibitors of the Aldehyde Dehydrogenase Family (ALDH1A2) Confirmation screens (AID 2061314). Note: nearly all actives have a fitted effect of over 65% in size. Note: potency is the fitted concentration of half-maximal effect. Particulars: ALDH1A2 enzyme inhibition qHTS confirmation; series mostly up to 45.9 µM. A general note: In qHTS, concentration-response curves come from the screen itself.
With `Cc1cccc(-c2nc3c(cnn3-c3ccccc3)c(=O)n2-c2ccc(Br)cc2)c1`, the Potency entry is “inactive”. On the same count and under the same terms, the result for `COc1ccc(CC(=O)N2CCC3(CC2)CN([S+](=O)([O-])c2ccccc2)CCO3)cc1` reads “inactive”; that for `Cc1ccc(-n2c(-c3cccc(C)c3)nc3c(cnn3-c3ccccc3)c2=O)cc1`, “inactive”; that for `CNC(=O)c1cc(C)nc2onc(C3CCCN3C(=O)c3ccccc3)c12` (stereo not given), “inactive”. With `CCc1cnc2c(c1SCc1ccccc1C)c(=O)n(C)c(=O)n2C`, the Potency result is “inactive”. Still for that read-out and setting: the result for `CCCCOc1ccc(C(=O)N(Cc2ccc(N(C)C)cc2)Cc2ccco2)cc1` reads “inactive”; that for `COc1ccc(C(CNC(=O)c2cccc([N+](=O)[O-])c2)N2CCOCC2)cc1` (stereo not given), “inactive”. On the same count and under the same terms, the result for `CC(Cn1cncn1)NC(=O)c1cccc(S(=O)(=O)N2CCOCC2)c1` (stereo not given) reads “inactive”. Still for that read-out and setting: the result for `COc1ccccc1C(=O)Nc1cc(-c2cccc(Br)c2)nn1-c1ccccc1` reads “inactive”; that for `COC(=O)CSc1ccc2nnc(CCNS(=O)(=O)c3ccccc3)n2n1`, “inactive”. For the molecule `COCC1CN(Cc2ccc(C(F)(F)F)cc2)CC12CCNCC2` (stereo not given), the Potency entry was “inactive”. The same measure, in the same setting: the result for `CN(CC1(CO)CC1)c1nccc(CCC(F)(F)F)n1` reads “inactive”.

For `COc1ccc(-c2nc(C(=O)Nc3ccc(C(C)=O)cc3)nn2-c2cccc(Cl)c2)cc1`, the Potency result was “inactive”. Same read-out and setting: the result for `Cc1ccc(Cc2nc3ccccc3nc2SCC(=O)Nc2cccc(C(F)(F)F)c2)cc1` reads “inactive”. The same measure, in the same setting: the result for `COc1ccc(NC(=O)CCc2c(C)nc3c(c2C)c(=O)n(C)c(=O)n3C)cc1OC` reads “inactive”; that for `COc1ccc(NC(=O)CN2C(=O)COc3ccc(S(=O)(=O)N4CCOCC4)cc32)cc1`, “inactive”.

In the case of `O=C1COc2cc([S+](=O)([O-])Nc3ccc(Cl)c(Cl)c3)c(Cl)cc2N1`, the Potency is 14.2 µM (active). Same read-out and setting: the result for `Cc1nn2c(=O)cc(COC(=O)c3ccc(F)cc3)nc2s1` reads “inactive”. The same measure, in the same setting: the result for `COc1cc2nc(NC(=O)c3ccc(S(=O)(=O)N4CCOCC4)cc3)sc2cc1OC` reads “inactive”; that for `COc1ccc(-c2nnc(SCC(=O)Nc3cccc(C(F)(F)F)c3)nc2-c2ccc(OC)cc2)cc1`, “inactive”; that for `CCc1ccc(N(CC)C(=O)c2cn(C)c(=O)c3cc(OC)c(OC)cc23)cc1`, “inactive”. Same read-out and setting: the result for `Cn1cc(S(=O)(=O)N2CCCCC2)cc1C(=O)Nc1ccc(OC(F)(F)F)cc1` reads “inactive”; that for `COc1ccccc1-c1[nH]nc2ncc(C(=O)NCCc3ccccn3)nc12`, 39.8 µM (active).

On to `Cc1ccc(-c2nnc3ccccc3c2C(=O)Nc2cccc(C(F)(F)F)c2)cc1`, for which the Potency entry is “inactive”. On the same count and under the same terms, the result for `CC(=O)c1ccc(NC(=O)CCc2c(C)nn(-c3ccc4nnc(C)n4n3)c2C)cc1` reads “inactive”. Still for that read-out and setting: the result for `CC[C@H]1CN(C(=O)Nc2cccc(C(F)(F)F)c2)CC[C@H]1CC(=O)N(C)CCC#N` reads “inactive”; that for `O=C(CN(Cc1cccc2ccccc12)C1CC1)Nc1ccc(N2CCOCC2)cc1`, 11.3 µM (active); that for `COc1cccc(-c2nn(-c3ccccc3)c(OC(C)=O)c2-c2ccc(NC(=O)C3CCCC3)cc2)c1`, “inactive”. Same read-out and setting: the result for `COc1ccc(S(=O)(=O)N2CCOC[C@H](Oc3ccc(C(F)(F)F)cc3)C2)cc1` reads “inactive”. With `CC(=O)Nc1ccc(S(=O)(=O)N[C@@H]2C=C[C@@H](c3c(C)nn(-c4ccc(C(C)(C)C)cc4)c3C)C2)cc1`, the Potency result was “inactive”. `CN(C)C(=O)c1ccc(-c2cc[nH]c(=O)c2N)cc1`: the Potency was 0.4 µM (active).

In the case of `O=C(c1n[nH]c2ccccc12)N1CCCC(Cc2noc(-c3cnccn3)n2)C1` (stereo not given), the Potency entry is “inactive”. The same measure, in the same setting: the result for `COc1ccc(N2CCN(C(=O)c3cc(NS(=O)(=O)c4ccc(F)cc4)ccn3)CC2)cc1` reads “inactive”; that for `Fc1cc(F)cc(Cc2nc3nccc(-c4cccnc4)n3n2)c1`, “inactive”. Turning to `CNC(=O)[C@H]1C[C@H](Oc2cccnc2)CN1C(=O)Cc1ccccc1`, the Potency entry is “inactive”.

As for `CC(=O)c1cccc(NC(=O)c2ccc(Cl)c(S(=O)(=O)N3CCOCC3)c2)c1`, the Potency result was “inactive”. `Cc1noc(Nc2sc3c(c2-c2nc4ccccc4s2)CCNC3)n1`: the Potency was 25.2 µM (active).

Consider `COc1ccc(S(=O)(=O)c2c(C(=O)c3ccc(C)c(C)c3)cnc3ccc(C)cc23)cc1`, for which the Potency result is “inactive”. On the same count and under the same terms, the result for `Nc1c(-c2ccccc2)cc[nH]c1=O` reads 0.159 µM (active). Same read-out and setting: the result for `O=C(c1nccc2ccccc12)N1CCc2nc3cc[nH]n3c(=O)c2C1` reads “inactive”.

Another assay deals with Retinaldehyde dehydrogenase 3 (Homo sapiens) (UniProt P47895). In words: qHTS for Inhibitors of the Aldehyde Dehydrogenase Family (ALDH1A3) Primary screen (AID 2061315). Particulars: ALDH inhibition qHTS; series mostly up to 56 µM.
Take `O=C1COc2cc([S+](=O)([O-])Nc3ccc(Cl)c(Cl)c3)c(Cl)cc2N1`: the Potency entry is “inactive”. Still for that read-out and setting: the result for `O=C(CN(Cc1cccc2ccccc12)C1CC1)Nc1ccc(N2CCOCC2)cc1` reads “inactive”; that for `CN(C)C(=O)c1ccc(-c2cc[nH]c(=O)c2N)cc1`, “inactive”; that for `Cc1noc(Nc2sc3c(c2-c2nc4ccccc4s2)CCNC3)n1`, “inactive”. Same read-out and setting: the result for `Nc1c(-c2ccccc2)cc[nH]c1=O` reads “inactive”.
